Test results as given in PMC12136788.
Changes are numbered by the printed parent chain. Whole data set: some 24,000 sequences, median “enrichment r” near 0.99, cut for the highest 2% near 3.7. The sample as a whole holds a higher share of the highest values than the screen did.

B1: chr18:35731670:35731671:+_ENSMUSG00000037236_ENSMUST00000166793|perfect_dup|motif|central (ssRNA)
RNA: GGGAGUUCUACAGUCCGACGAUCUGACCCUGUGAGUCCCUACUGAGAGAUGACUGCUGGAAUGACUUGGACAUUGUAGAACGGGCUCUUGUCUAUUUUAUAGAUUAAAAAAAAAAAUUUUUUUAAAGACGGCCAAAAAGAAAGCAACAGAGGAUUGAGCAUCA
B2: chr16:20683585:20683586:+_ENSMUSG00000045983_ENSMUST00000044783|mus_mus|motif|central (ssRNA)
RNA: GGGAGUUCUACAGUCCGACGAUCUAUUGCUUCUGUUAACAUCUUCAACUUGAAUAACUCUCCAAUAAACUUGAUAUUCCCGGAAGAGCGCCGCCUAGCUAUGUCCCGGGCUUCUUCUAGCUCUUCUUUCAGGCGUCCCCGUUCCAACAGAGGAUUGAGCAUCA
B3: chr17:24706804:24706805:+_ENSMUSG00000032855_ENSMUST00000035565|mus_hu|FALSE|FALSE (ssRNA)
RNA: GGGAGUUCUACAGUCCGACGAUCGCAGCCGGGCACGAAGGUGGCCACCAGGGCAGGGCAGACAUUCUCAAAGCGGGCGCUGACACUGCCCCCAGGCCAGCGAGCCGUGGCCGUGGCGUUGGCACCAGAGUCCACCUGGAGCACCAACAGAGGAUUGAGCAUCA
B4: chr7:17149110:17149111:-_ENSMUSG00000058230_ENSMUST00000075845|mus_hu|FALSE|FALSE (ssRNA)
RNA: GGGAGUUCUACAGUCCGACGAUCAAUAUCCAUGUAUACAGAUUCCUCCAGCCACUGGUAGAAAUCCUCAUUCAUAAUAAAACUACGGGCCUCUUCCCAAGGCUUUCCGGGAGUUAUGAAAGGAGAAGUCUCCAGGUUUUCUUUCAACAGAGGAUUGAGCAUCA
B5: chr12:8504966:8504967:-_ENSMUSG00000054364_ENSMUST00000067384|mus_hu|FALSE|FALSE (ssRNA)
RNA: GGGAGUUCUACAGUCCGACGAUCACAAGUGUGGUCAGAAUGCUACUGUCGUAUGCAAAUGACGAGUGCAUUAAGUGUCAAACAAUGAAACAAUUGUGCAAAGAAUAAAAAAACAAAUUUUAGCCUUUAAAUAAAUCAAAUAACCAACAGAGGAUUGAGCAUCA
B6: chr5:141234466:141234467:-_ENSMUSG00000000149_ENSMUST00000000153|mus_hu|FALSE|FALSE (ssRNA)
RNA: GGGAGUUCUACAGUCCGACGAUCUAAUAAAAAAGACAAUAAGGAUUAACAGUGAAAUUAAAAUUAAAAAAUACAAAAGCCUAAGGUUCUGGAGACAAAACUGACUAGAGUCUAUGUGUAGCCAAGUUGUGAAUGACAGUUUAGCAACAGAGGAUUGAGCAUCA
B7: chr5:141234466:141234467:-_ENSMUSG00000000149_ENSMUST00000000153|mus_hu|motif|central (ssRNA)
RNA: B6 RNA with U81G, A82G
B8: 83879064_83879184_615_CDS_ENSMUSG00000030016_ENSMUST00000032088|mouse|control|control (ssRNA)
RNA: GGGAGUUCUACAGUCCGACGAUCUGGAGUUAUAUGAGACUCAUCAUCCCACCGACUACCAUGAGGCUUCCCCUUCUUUUGUUGUGCUUCAGGAAAAUCCAAUUUUUCUUUGGUUAAUCUUGGAUCGGUUCGGUGUUGAGUUACCAACAGAGGAUUGAGCAUCA
B9: chrX:20248820:20248821:+_ENSMUSG00000001924_ENSMUST00000001989|mus_mus|mus_mus_mus_hu_True|58_98 (ssRNA)
RNA: GGGAGUUCUACAGUCCGACGAUCGGCGAAGUCCGUCAUCACAAAGUCAGGUUCUGCCAGUGAGGCCACCAAGGAUUUAAAACUAAUCUUCUUAGGUACUUUGACCUGACUGACGAUGCCUCCACGGAUGUAGUCGGAGAAGUUCAACAGAGGAUUGAGCAUCA
B10: chr17:35253193:35253194:-_ENSMUSG00000024387_ENSMUST00000025246|mus_mus|FALSE|FALSE (ssRNA)
RNA: GGGAGUUCUACAGUCCGACGAUCGGCCUUUUCUUCCUUUAUUUCAUAUUCCCACCACAGUAACAAUUCCUUUAAUUUAAACUAAAAACCAUAGACUUCCUGAAAGGGUGGCAGCAGAGGAAUGGUGGUGUCACAGACAGAGGGCAACAGAGGAUUGAGCAUCA
B11: chr16:45382771:45382772:-_ENSMUSG00000022661_ENSMUST00000163230|mus_mus|mus_mus_mus_hu_True|1_18 (ssRNA)
RNA: GGGAGUUCUACAGUCCGACGAUCCUGGGUCAUGUUAUAAGACAAAUGGACAGGGAGGGCAUGCUUCUCAAAAAAUGUGAGCUAUUGUCUAAGACUAACAAUAUUUAUCUAGCUAUAUAAAAAUAAGAAAUGAAUAAACAUUACCAACAGAGGAUUGAGCAUCA
B12: chr16:45382771:45382772:-_ENSMUSG00000022661_ENSMUST00000163230|mus_mus|mus_mus_mus_hu_True|18_48 (ssRNA)
RNA: B11 RNA with U87A, A137G, C138U, A139U, U140A, U141A, A142G, C143A
B13: chr16:45382771:45382772:-_ENSMUSG00000022661_ENSMUST00000163230|mus_mus|mus_mus_mus_hu_True|1_48 (ssRNA)
RNA: B11 RNA with U87A, U117A, A121U, U123A, A124G, A125U, G126U
B14: chr16:45382771:45382772:-_ENSMUSG00000022661_ENSMUST00000163230|mus_mus|mus_mus_mus_hu_True|18_58 (ssRNA)
RNA: B11 RNA with G80A, U84C, G86C, A137G, C138U, A139U, U140A, U141A, A142G, C143A
B15: chr16:45382771:45382772:-_ENSMUSG00000022661_ENSMUST00000163230|mus_mus|mus_mus_mus_hu_True|18_98 (ssRNA)
RNA: GGGAGUUCUACAGUCCGACGAUCCUGGGUCAUGUUAUGGGCCCAAUGGACAGGGAGGGCAUGCUUCUCAAAAAAUGUGAGCUAUUGUCUAAGACUAACAAUAUUUAUCUAGCUAUAUAAAAAUAAGAAAUGAAUAAGUUAAGACAACAGAGGAUUGAGCAUCA
B16: chr16:45382771:45382772:-_ENSMUSG00000022661_ENSMUST00000163230|mus_mus|mus_mus_mus_hu_True|18_18 (ssRNA)
RNA: B15 RNA with G38A, G39A, C41A, C43A

target: T1, UNK ZnF1-3 (human, UniProt Q9C0B0 31-174); test: nsRBNS (natural sequence RNA bind-n-seq); RBNS binding buffer (assumed for nsRBNS): 25 mM Tris pH 7.5, 150 mM KCl, 3 mM MgCl2, 0.01% Triton X-100, 500 ug/ml BSA, 20 U/ml SUPERase-In, 4 C; UNK is unkempt and MSI1 is Musashi-1; names of the RNAs are library labels; protein concentration not given here; high values mean tight binding
T1 sequence: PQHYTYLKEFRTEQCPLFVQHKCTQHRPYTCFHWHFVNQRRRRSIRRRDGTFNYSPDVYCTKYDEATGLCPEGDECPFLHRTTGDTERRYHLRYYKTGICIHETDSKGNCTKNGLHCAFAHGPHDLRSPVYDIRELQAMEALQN

Binder | binding signal [enrichment R]
B1 | 3.64
B2 | 0.438
B3 | 0.934
B4 | 0.85
B5 | 2.25
B6 | 9.17
B7 | 13.3
B8 | 0.468
B9 | 0.876
B10 | 1.66
B11 | 2.42
B12 | 5.66
B13 | 3.57
B14 | 7.97
B15 | 5.27
B16 | 5.7
